An excerpt weighted towards active compounds, which were near 4.5% of everything screened.
hcDAF-12 act: H. contortus DAF-12 nuclear receptor activators, primary screen, cell-based, luminescence, HEK293, lit1-tk-luc reporter | HEK293 hcDAF-12 lit1-tk-luc reporter; 0% DMSO, 100% Δ7-dafachronic acid | activation, % at 6.8 µM | 370,000 tested, 1.4% active | AID 652067, 2013;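 active = activation above the mean of all tested compounds plus 3 SD, cut at about 5.5% in these data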
FXN GAA850 act: FXN promoter activators, primary screen, cell-based, luciferase luminescence, HEK293 lucGAA850; HEK293 lucGAA850 FXN promoter luciferase reporter, 24 h; percent of 10 µM SAHA response; activation, % at 6 µM; 360,000 tested, 0.56% active; AID 540364, 2011;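 active = activation above the average of all compounds screened plus 3 SD, cutoff fixed separately per campaign, cut at about 7.5% in these data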
hgDAF-12 ag: H. glycines DAF-12 receptor agonists, primary screen, cell-based, luminescence, HEK293, GAL4 fusion, UAS-luciferase. 370,000 tested, 1.8% active. activation, % at 6.8 µM. HEK293 GAL4-hgDAF12 UAS-luciferase reporter, agonist luminescence; normalized to butyrate control. Nuclear hormone receptor DAF-12 (Heterodera glycines), GAL4 fusion;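 active = activation above a cutoff set at the mean of all screened compounds plus 3 SD, cut at about 10% in these data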
DAX1 inh-1: DAX1 (NR0B1) inhibitors on StAR promoter, primary screen, cell-based, luminescence, SF-1 (NR5A1), full-length DAX-1. inhibition, % at 6.8 µM. 370,000 tested, 1.1% active. AID 652010, 2013. HEK293T StAR-luciferase reporter, SF-1/DAX-1 repression relief;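 active = inhibition above the mean over all tested compounds plus 3 SD, cut at about 3.6% in these data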;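 also: higher inhibition means more luminescence from relief of DAX-1 repression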
DAX1 inh-2: DAX1 (NR0B1) inhibitors, primary screen, cell-based, HEK293, Gal4-DAX1, luciferase luminescence; 340,000 tested, 0.99% active; HEK293 Gal4-DAX1 luciferase reporter; Nuclear receptor subfamily 0 group B member 1 (Homo sapiens), P51843; inhibition, % at 6.75 µM;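 active = inhibition above the mean over all tested compounds plus 3 SD, cut at about 4.2% in these data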;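 also: inhibition shows as a rise in luminescence from relieved DAX1 repression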
Target sequence (P51843 207-470 limits assumed): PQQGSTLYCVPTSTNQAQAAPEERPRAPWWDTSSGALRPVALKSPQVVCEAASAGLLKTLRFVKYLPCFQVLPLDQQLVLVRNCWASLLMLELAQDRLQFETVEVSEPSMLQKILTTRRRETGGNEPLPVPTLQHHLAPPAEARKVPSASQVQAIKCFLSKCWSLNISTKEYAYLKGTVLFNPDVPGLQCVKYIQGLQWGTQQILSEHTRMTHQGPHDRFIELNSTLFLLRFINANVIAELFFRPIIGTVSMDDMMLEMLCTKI
ssDAF-12 act: S. stercoralis DAF-12 nuclear receptor activators, primary screen, cell-based, luminescence, HEK293, GRIP1 co-expression, lit1-tk-luc; 370,000 tested, 1% active; HEK293 ssDAF-12/GRIP1 lit1-tk-luc reporter; % of 3 µM dafachronic acid response; Nuclear hormone receptor DAF-12 (Strongyloides stercoralis); AID 652126, 2013; activation, % at 6.8 µM;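 active = activation above the mean over all tested compounds plus 3 SD, cut at about 0.9% in these data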
LXR ag: LXR agonists, Gal4 luciferase reporter, confirmation, counter-screen for hcDAF-12 agonist project, cell-based, luminescence, HEK293, H. contortus campaign | HEK293 Gal4-LXR tk-luc reporter, 24 h; normalized: DMSO 0%, positive control 100% | AID 743027, 2013 | shares compounds with hcDAF-12 act | activation, % at 6.8 µM | 3,400 tested, under 10 active;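 active = mean percent activation of the reporter above a cutoff set as the average over tested compounds plus their standard deviation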
Target sequence (P55055 whole entry, looked up, the tested form may be a part): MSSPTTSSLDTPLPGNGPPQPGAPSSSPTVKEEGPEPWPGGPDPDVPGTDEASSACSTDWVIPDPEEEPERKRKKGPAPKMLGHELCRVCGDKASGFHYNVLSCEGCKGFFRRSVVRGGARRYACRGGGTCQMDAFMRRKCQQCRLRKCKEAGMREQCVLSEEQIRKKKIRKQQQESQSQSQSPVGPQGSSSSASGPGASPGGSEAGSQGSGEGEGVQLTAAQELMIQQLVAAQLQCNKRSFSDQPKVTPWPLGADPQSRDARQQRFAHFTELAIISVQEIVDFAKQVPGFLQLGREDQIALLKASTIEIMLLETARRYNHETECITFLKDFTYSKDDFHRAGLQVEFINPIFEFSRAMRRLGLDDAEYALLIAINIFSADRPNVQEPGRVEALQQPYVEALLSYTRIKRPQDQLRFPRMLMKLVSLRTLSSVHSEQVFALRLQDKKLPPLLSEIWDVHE
hcDAF12 ag: H. contortus DAF-12 receptor agonists, confirmation, cell-based, luminescence, HEK293, lit1-tk-luc, triplicate | shares compounds with hcDAF-12 act | HEK293 hcDAF-12 lit1-tk-luc reporter; % of Δ7-dafachronic acid response | activation, % at 6.8 µM | 3,400 tested, 61% active;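 active = mean activation across triplicate tests above the threshold derived from the earlier primary screen, cut at about 5.5% in these data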
hgDAF12 conf: H. glycines DAF-12 receptor agonists, confirmation, cell-based, luminescence, HEK293, GAL4-LBD fusion | shares compounds with hgDAF-12 ag | HEK293 GAL4-hgDAF12 luciferase reporter, agonist mode; percent of butyrate response | activation, % at 6.8 µM | 3,300 tested, 80% active;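 active = mean activation over triplicate wells above the hit cutoff derived from the earlier primary screen, cut at about 11% in these data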
LXRb DAF12 ctr: LXR agonists, Gal4 luciferase reporter, confirmation, counter-screen for hgDAF-12 agonist project, cell-based, luminescence, HEK293, H. glycines campaign; activation, % at 6.8 µM; shares compounds with hgDAF-12 ag; 24 h; AID 743051, 2013; 3,300 tested, under 10 active;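 active = mean activation of the triplicate above a set limit carried over from the primary screen, none filed active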
Each line names hits and unclear results; the compound was inactive in the other large screens (follow-up assays come after a bar, where shown).

Clc1ccccc1Nc1nnc(-c2ccncc2)s1	hcDAF-12 act 11, hgDAF-12 ag 17, DAX1 inh-1 4.4 | LXR ag inactive | hcDAF12 ag 6.7 | hgDAF12 conf 17 | LXRb DAF12 ctr inactive
COCc1c(C(=O)N/N=C(/C)c2ccc(OCc3ccccc3)cc2)nnn1-c1nonc1N	hcDAF-12 act 8.5, hgDAF-12 ag 14.3 | LXR ag inactive | hcDAF12 ag inactive | hgDAF12 conf inactive | LXRb DAF12 ctr inactive
O=S(=O)(c1cccc(-c2csc(-c3cccnc3)n2)c1)N1CCOCC1	none
Cc1cc(C)n(-c2nc3ccccc3c3nc(C)nn23)n1	none
Cc1ccc(-n2c(SCC(=O)Nc3ccccc3-c3ccccc3)nnc2-c2cccnc2)cc1	none (no result: FXN GAA850 act, DAX1 inh-2)
COc1ccc2[nH]c3nc(SC(C)C)nnc3c2c1	hcDAF-12 act 14, hgDAF-12 ag 21, DAX1 inh-1 3.9, ssDAF-12 act 1.5 | LXR ag inactive | hcDAF12 ag 9.1 | hgDAF12 conf inactive | LXRb DAF12 ctr inactive
CC(=O)C1(C(=O)Nc2cc(C)cc(C)c2)CC(c2ccccn2)=NO1 (configuration not stated)	none (no result: FXN GAA850 act, DAX1 inh-2)
O=c1[nH]c(N/N=C\c2ccc(F)cc2)nc2ccccc12	hcDAF-12 act 8.4, hgDAF-12 ag 15.4, ssDAF-12 act 1.6 | LXR ag inactive | hcDAF12 ag inactive | hgDAF12 conf 18.3 | LXRb DAF12 ctr inactive
COc1cc(O)cc2cc3c(c(O)c12)C(=O)CC(C)(O)O3 (configuration not stated)	hgDAF-12 ag 15.2 | hgDAF12 conf inactive | LXRb DAF12 ctr inactive
Cc1ccsc1/C=N/Nc1nc2ccccc2[nH]1	hcDAF-12 act 9.9, hgDAF-12 ag 13.7, DAX1 inh-1 3.7 | LXR ag inactive | hcDAF12 ag inactive | hgDAF12 conf 13.9 | LXRb DAF12 ctr inactive
C=CCn1c(SCC(=O)Nc2ccccc2-c2ccccc2)nnc1-c1ccccc1	none (no result: FXN GAA850 act, DAX1 inh-2)
C[C@@H]1C[C@H]2[C@@H](Cc3ccccc3)C(=O)N3[C@H](c4ccccc4)[C@H](C)C[C@H]3[C@@H](Cc3ccccc3)C(=O)N2[C@@H]1c1ccccc1	none (no result: FXN GAA850 act, DAX1 inh-2)
COc1cccc(Nc2nc(-c3cccnc3)cs2)c1	hcDAF-12 act 13, hgDAF-12 ag 14, DAX1 inh-2 4.4, ssDAF-12 act 1.7 | LXR ag inactive | hcDAF12 ag 8.2 | hgDAF12 conf 17 | LXRb DAF12 ctr inactive
Oc1ccc(-c2csc(-c3cccnc3)n2)c(O)c1	hgDAF-12 ag 25 | hgDAF12 conf 20 | LXRb DAF12 ctr inactive
Cc1cc(NC(=O)c2cc3cccc([N+](=O)[O-])c3[nH]2)ccc1F	hcDAF-12 act 7.7, hgDAF-12 ag 14.2, DAX1 inh-2 9.7 | LXR ag inactive | hcDAF12 ag 7.1 | hgDAF12 conf 13.4 | LXRb DAF12 ctr inactive
COC(=O)CSc1nnc(-c2ccc(NS(=O)(=O)c3ccc(C)c(C)c3)cc2)o1	none (no result: FXN GAA850 act, DAX1 inh-2)
CC(C)(C)c1cc[n+](/C(C(=S)Nc2ccccc2F)=C(/[O-])c2ccc3c(c2)OCCO3)cc1	hcDAF-12 act 6.8, hgDAF-12 ag 14 | LXR ag inactive | hcDAF12 ag 7.3 | hgDAF12 conf inactive | LXRb DAF12 ctr inactive
O=S1(=O)c2ccc(Br)cc2OC[C@H](Cc2ccccc2)N1Cc1cn(Cc2ccc(C(F)(F)F)cc2)nn1	none (no result: FXN GAA850 act, DAX1 inh-2)
Nc1nnc(CC(=O)N/N=C/c2ccc(-c3cccc(C(=O)O)c3)o2)s1	hgDAF-12 ag 14 | hgDAF12 conf inactive | LXRb DAF12 ctr inactive
CCOC(=O)[C@]12CCCCC/C=C\1N(Cc1ccc(OC)cc1)C(=O)[C@H]2CC(=O)NCC1CCCCC1	none (no result: FXN GAA850 act, DAX1 inh-2)
Cc1cccc(CSc2cn(CC(=O)N3CCOCC3)c3ccccc23)c1	hgDAF-12 ag 14, DAX1 inh-2 5.2 | hgDAF12 conf 13 | LXRb DAF12 ctr inactive
O=C(COc1ccc2c(c1)oc(=O)c1ccccc12)N[C@@H](Cc1c[nH]c2ccccc12)C(=O)O	none
Cn1c(NC(=O)CCc2ccccc2)cc(=O)n(C)c1=O	hcDAF-12 act 9.4, hgDAF-12 ag 14.1, DAX1 inh-1 4.1, ssDAF-12 act 1.6 | LXR ag inactive | hcDAF12 ag 7.5 | hgDAF12 conf 12.8 | LXRb DAF12 ctr inactive
COc1ccc(/C=C/S(=O)(=O)NCC(C)C)c(CNC(=O)OC(C)(C)C)c1	none (no result: FXN GAA850 act, DAX1 inh-2)
S=C(Nc1ccc(Br)cc1)OCCN1CCCC12CCC(c1ccccc1)CC2 (configuration not stated)	none (no result: FXN GAA850 act, DAX1 inh-1, DAX1 inh-2)
Cc1cc(C)n(C(=O)Cn2nc(C)c(Br)c2C)n1	none
c1csc(-c2nc(-c3ccc(-c4ccon4)s3)no2)c1	hgDAF-12 ag 17 | hgDAF12 conf 17 | LXRb DAF12 ctr inactive
O=C(NCCc1c[nH]c2ccccc12)OCc1cn(-c2cccc(C(F)(F)F)c2)nn1	none (no result: FXN GAA850 act, DAX1 inh-2)
O=C(O)CCCC[n+]1ccccc1	none (no result: FXN GAA850 act, DAX1 inh-2)
O=C(O)c1cc(N/N=C/c2ccc(-c3ccccc3)cc2)ccc1Cl	hcDAF-12 act 10.6, hgDAF-12 ag 23.6, ssDAF-12 act 1.3 | LXR ag inactive | hcDAF12 ag 11.6 | hgDAF12 conf 25.1 | LXRb DAF12 ctr inactive
COCCn1c(SCC(=O)N2CCCC2)nc2c([nH]c3ccccc32)c1=O	none

Source: PubChem
